Reference: PubChem BioAssay (NCI)
Several values for one entry are separate records, joined by “and”; a condition that tells them apart may be missing. Equal entries are not always repeated. About 83,000 compounds went through this panel and 20% of them were active in at least one assay; those are over-represented in the sample as a whole.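 Results are percent growth after 48 hours of single-concentration exposure. 100 means growth as in untreated cells, lower positive values show inhibition; negative values down to -100 show cell death.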 Activity calls are given as the source filed them. The calls were made as follows: active = growth percent below 10; inactive = the rest.

Tests used:
Assay in all cases: NCI-60 one-dose screen, 48 h (100 = growth as untreated, 0 = no growth, -100 = all killed)
Conditions in all cases: 10 µM unless noted
NCI-H226 lung = test system: NCI-H226 lung
NCI-H322M lung = test system: NCI-H322M lung
HOP-62 NSCLC = test system: HOP-62 NSCLC
NCI-H460 lung = test system: NCI-H460 lung
HOP-92 NSCLC = test system: HOP-92 NSCLC
NCI-H522 lung = test system: NCI-H522 lung
A549/ATCC NSCLC = test system: A549/ATCC NSCLC
786-0 renal = test system: 786-0 renal
COLO 205 colon = test system: COLO 205 colon
DU-145 prostate = test system: DU-145 prostate
K-562 leukemia = test system: K-562 leukemia
MALME-3M melanoma = test system: MALME-3M melanoma
MDA-MB-231 breast = test system: MDA-MB-231 breast
RXF 393 renal = test system: RXF 393 renal
SF-268 CNS = test system: SF-268 CNS
SF-295 CNS = test system: SF-295 CNS
SF-539 CNS = test system: SF-539 CNS
UACC-257 melanoma = test system: UACC-257 melanoma
M14 melanoma = test system: M14 melanoma

Measured: growth

CN(C)C(=S)N(C)C
inactive: NCI-H226 lung 108% | NCI-H322M lung 140% | HOP-62 NSCLC 95.6% | NCI-H460 lung 119% | HOP-92 NSCLC 93.4% | NCI-H522 lung 83.2% | A549/ATCC NSCLC 100% | 786-0 renal 108% | COLO 205 colon 123% | DU-145 prostate 110% | K-562 leukemia 106% | MALME-3M melanoma 165% | MDA-MB-231 breast 111% | RXF 393 renal 114% | SF-268 CNS 103% | SF-295 CNS 112% | SF-539 CNS 99.2% | UACC-257 melanoma 107% | M14 melanoma 101%

CN(C)c1ccc(C(=N)c2ccc(N(C)C)cc2)cc1
active: M14 melanoma 2.95%
12.8% (inactive) and 7.8% (active): K-562 leukemia
9.11% (active) and 15.7% (inactive): NCI-H460 lung
inactive: NCI-H226 lung 74.5% and 47.3% | NCI-H322M lung 58.1% and 60.9% | HOP-62 NSCLC 26.3% and 37.2% | HOP-92 NSCLC 32.5% and 27.5% | A549/ATCC NSCLC 32% and 24.2% | 786-0 renal 47.4% and 40.2% | COLO 205 colon 17.5% and 13.2% | DU-145 prostate 42.3% and 56.5% | MALME-3M melanoma 61.6% | MDA-MB-231 breast 53.9% and 35.9% | RXF 393 renal 49.6% and 39.6% | SF-268 CNS 44.5% and 53.6% | SF-295 CNS 26.7% and 12.1% | SF-539 CNS 41.1% and 34.6% | UACC-257 melanoma 38.2% and 51.7%
-23.9% (active) and 17.8% (inactive): NCI-H522 lung

CC(=O)Nc1cscc1NC(C)=O
inactive: NCI-H226 lung 96.8% | NCI-H322M lung 80.1% | HOP-62 NSCLC 98.2% | NCI-H460 lung 101% | HOP-92 NSCLC 112% | NCI-H522 lung 91.3% | A549/ATCC NSCLC 104% | 786-0 renal 101% | COLO 205 colon 100% | DU-145 prostate 98.4% | K-562 leukemia 125% | MALME-3M melanoma 88.4% | MDA-MB-231 breast 101% | RXF 393 renal 107% | SF-268 CNS 96.2% | SF-295 CNS 87.3% | SF-539 CNS 90.7% | UACC-257 melanoma 104%

N#Cc1c[nH]n2ccnc12
inactive: NCI-H226 lung 96% | NCI-H322M lung 98.7% | HOP-62 NSCLC 86% | NCI-H460 lung 119% | HOP-92 NSCLC 99.5% | NCI-H522 lung 87.8% | A549/ATCC NSCLC 86.7% | 786-0 renal 97.3% | COLO 205 colon 109% | DU-145 prostate 111% | K-562 leukemia 106% | MALME-3M melanoma 106% | MDA-MB-231 breast 111% | RXF 393 renal 113% | SF-268 CNS 107% | SF-295 CNS 99.8% | SF-539 CNS 104% | UACC-257 melanoma 97.7% | M14 melanoma 94.9%

COC(=O)c1nc(N)nc(C(=O)OC)c1C(=O)c1cccc2ccccc12
inactive: NCI-H226 lung 97.1% | NCI-H322M lung 109% | HOP-62 NSCLC 105% | NCI-H460 lung 139% | HOP-92 NSCLC 85.5% | NCI-H522 lung 101% | A549/ATCC NSCLC 107% | 786-0 renal 110% | COLO 205 colon 144% | DU-145 prostate 121% | K-562 leukemia 111% | MALME-3M melanoma 103% | MDA-MB-231 breast 105% | RXF 393 renal 105% | SF-268 CNS 116% | SF-295 CNS 98.7% | SF-539 CNS 95.4% | UACC-257 melanoma 118% | M14 melanoma 108%

CCCC(=O)OCC(COC(=O)CCC)OC(=O)CCC
inactive: NCI-H226 lung 94.5% | NCI-H322M lung 93.9% | HOP-62 NSCLC 98.6% | NCI-H460 lung 101% | HOP-92 NSCLC 87.3% | NCI-H522 lung 99.1% | A549/ATCC NSCLC 94.9% | 786-0 renal 102% | COLO 205 colon 111% | DU-145 prostate 111% | K-562 leukemia 97.7% | MALME-3M melanoma 107% | MDA-MB-231 breast 109% | RXF 393 renal 110% | SF-268 CNS 104% | SF-295 CNS 99.9% | SF-539 CNS 103% | UACC-257 melanoma 95.5% | M14 melanoma 102%

O=C(c1ccccc1)C1(Br)CCCCC1
inactive: NCI-H226 lung 87.5% | NCI-H322M lung 93.4% | HOP-62 NSCLC 96% | NCI-H460 lung 105% | HOP-92 NSCLC 88.1% | NCI-H522 lung 95.6% | A549/ATCC NSCLC 96.8% | 786-0 renal 91.5% | COLO 205 colon 129% | DU-145 prostate 105% | K-562 leukemia 98% | MALME-3M melanoma 95.1% | MDA-MB-231 breast 94.3% | RXF 393 renal 113% | SF-268 CNS 92% | SF-295 CNS 93.4% | SF-539 CNS 93.5% | UACC-257 melanoma 98.7%
